# Source: PubChem BioAssay
# An excerpt weighted towards active compounds, which were near 3.1% of everything screened.
# PP5 inh = inhibitors of human protein phosphatase 5 (PP5); P53041; purified PP5c, OMFP substrate fluorescence; inhibition, % at 6.7 µM; 320,000 compounds, 0.18% hits;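 active means inhibition above the campaign's mean inhibition across all tested compounds plus 3 SD, cut at about 9.5% in these data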
# Target sequence (P53041 whole entry, looked up): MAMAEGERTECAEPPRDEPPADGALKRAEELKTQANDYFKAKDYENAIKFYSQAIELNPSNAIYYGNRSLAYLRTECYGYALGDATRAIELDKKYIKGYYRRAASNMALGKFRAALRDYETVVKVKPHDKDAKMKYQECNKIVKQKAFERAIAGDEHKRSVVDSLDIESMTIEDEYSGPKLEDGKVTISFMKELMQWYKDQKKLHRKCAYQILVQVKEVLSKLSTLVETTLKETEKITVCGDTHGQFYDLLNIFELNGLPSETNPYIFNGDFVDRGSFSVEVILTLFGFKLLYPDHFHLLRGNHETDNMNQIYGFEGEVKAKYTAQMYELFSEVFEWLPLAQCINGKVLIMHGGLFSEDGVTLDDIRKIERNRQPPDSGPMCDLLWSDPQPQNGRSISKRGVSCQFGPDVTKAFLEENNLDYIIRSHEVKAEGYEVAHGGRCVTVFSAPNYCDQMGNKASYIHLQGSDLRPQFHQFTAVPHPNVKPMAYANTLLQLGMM
# Beta apoptosis = blocks beta cell apoptosis | INS-1E cytokine-induced death, ATP luminescence, 48 h; percent of positive-control rescue, neutral wells zero | protection from apoptosis, % (no concentration beside the values) | 300,000 compounds, 0.8% hits;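 active means Every replicate reaches about 75%, or at least half do and their mean reaches it too, limit read from the data; inconclusive means At least half of replicates reach the limit but their mean does not; inactive means Under half of replicates reach the limit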;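 further: higher means more ATP so stronger rescue from cytokine killing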
# SKKanGAS inh = blocks kanamycin growth of S. pyogenes SKKanGAS strain. 300,000 compounds, 1.3% hits. BacTiter-Glo, 6 h. inhibition, % at 7.5 µM. AID 1662;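 active means mean replicate score, as percent of positive control median, at least 50; inconclusive means mean below 50 but one replicate at or above 50; inactive means mean and every replicate below 50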;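 further: strain carries kanamycin resistance gene driven by streptokinase promoter and grows in 40 µg/ml kanamycin; loss of luminescence reflects streptokinase promoter inhibition or plain growth inhibition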
# PP1 inh = counter-screen for PP5 inhibitors: inhibitors of human PP1-alpha; AID 2235; purified PP1alpha, OMFP fluorescence; P62136; 320,000 compounds, 0.9% hits; inhibition, % at 6.7 µM;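 active means inhibition above the mean inhibition of all tested compounds plus 3 SD, computed separately for each screening campaign, cut at about 15% in these data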
# CSC inhib = blocks cancer stem cells | cancer stem cell-like cells viability, luminescence | inhibition, % at 7.5 µM | 300,000 compounds, 1.1% hits | AID 2717; in the data active means inhibition above about 75%; inconclusive means no clear call, values can overlap the other calls; tested in HMLE shEcad cells
# A number is an active result; n = inactive; u = inconclusive; x = no result given; + = active, no number.
SMILES,PP5 inh,Beta apoptosis,SKKanGAS inh,PP1 inh,CSC inhib
CCOC(=O)c1c(NC(=O)CSc2nc3ccc(C)cc3[nH]2)sc2c1CC(C)(C)NC2(C)C,n,n,n,n,78
COc1ccc2nc(Nc3ccc4c(c3)OCO4)sc2c1,n,n,n,n,n
O=C(CN1CCOCC1)N/N=C/c1c(O)ccc2ccccc12,n,83.9,n,n,n
Oc1c(Br)cc(Br)cc1/C=N/NC(=S)N[C@H]1CC2C=CC1C2 (stereo not given in full),n,n,120,17,102
C/C(=N\NC(=O)c1nnn(-c2nonc2N)c1-c1ccccc1)c1ccccc1O,n,89.7,n,n,x
Cc1ccc(/C=C/C(=O)Nc2ccc([N+](=O)[O-])cc2)o1,n,n,n,n,n
CC(=O)NC(=S)NNC(=O)C(c1ccccc1)c1ccccc1,n,n,80,n,n
CCOC(=O)c1c(NC(=O)/C=C/c2ccc3c(c2)OCO3)sc(C)c1CC,n,n,n,n,122
Cc1cc(C)n(-c2nc(C)nc(NCc3ccccc3)n2)n1,n,n,58,n,n
Cc1ccc(-c2nn(-c3ccccc3)cc2/C=N/NC(=O)CSc2nnc(C)n2-c2ccccc2)cc1,n,n,54,n,n
Cc1ccc(C)c(NC(=O)CSc2ccc(-c3cccs3)nn2)c1,n,n,n,n,n
CNc1ccccc1C(C)(C)c1cc(-c2cccc(OC)c2)no1,n,n,n,n,x
O=[N+]([O-])c1ccc(/C=N/Nc2nc(NCc3ccccc3)nc(N3CCOCC3)n2)cc1,n,n,n,n,x
Cc1ccccc1Nc1c(-c2ccccn2)nc2c(C)cccn12,n,96,81,n,n
O=[N+]([O-])c1cccnc1N1CCC(c2cc(-c3ccc(Cl)cc3Cl)n[nH]2)CC1,n,n,80,n,106
CCCn1c(SCC(=O)Nc2cccnc2Cl)n[nH]c1=O,x,n,x,x,n
N#Cc1ccccc1/C=N/Nc1nc(-c2ccccc2)c2cc(Br)ccc2n1,n,n,n,n,n
COc1ccc2c(c1)OC13CCCCC1C2C(C(=O)c1ccccc1)C(=O)N3 (stereo not given),n,n,n,n,n
O=C(NCc1ccncc1)C(=O)NCc1ccncc1,n,n,n,n,n
CCCCOC(=O)NS(=O)(=O)c1sc(CC(C)C)cc1-c1ccc(Cn2c(CC)nc3c(C)cc(C)nc32)cc1,n,n,x,n,100
COc1ccc(NC(=O)CN(C)C(=O)c2cn(-c3ccccc3)nc2-c2ccc(Cl)cc2)cc1,n,x,n,n,n
COc1ccccc1N/C(N)=N/c1nc(C(F)(F)F)cc(=O)[nH]1,n,x,n,n,n
O=C(NCCCn1ccnc1)c1ccc(N2CCCCCC2)c([N+](=O)[O-])c1,n,95,n,n,n
COCCCNC(=O)CN(CCc1ccccc1)S(=O)(=O)c1ccccc1,n,n,n,n,n
CC1CC(C)CN(Cc2nc(N)nc(Nc3ccc4ccccc4c3)n2)C1 (stereo not given),n,n,51.8,n,n
SMILES,PP5 inh,Beta apoptosis,SKKanGAS inh,PP1 inh,CSC inhib
Oc1ccc(-c2cc(-c3ccc(O)cc3)nc(-c3ccccc3)n2)cc1,n,n,103,n,105
CS(=O)c1nc(-c2ccc(Br)cc2)cc(-c2ccccc2)c1C#N (stereo not given),n,n,n,n,75
O=C(/C=C/c1ccccc1O)c1ccc(Cl)cc1,n,n,n,17,n
c1ccc(CSc2ncccn2)cc1,n,n,n,n,n
Cc1ccccc1-c1cc2nc(-c3ccc([N+](=O)[O-])cc3)cc(=O)n2[nH]1,n,n,u,16,n
O=C(CN(Cc1cccs1)C(=O)CNS(=O)(=O)c1ccc(Cl)cc1)NCC1CCCO1 (stereo not given),n,n,n,n,n
CCn1c(SCC(=O)Nc2nc(-c3ccc(C)cc3)cs2)nnc1-c1ccccc1O,n,n,55,n,x
CCn1c(C)nc2cc(-c3nc4n(n3)Cc3ccccc3-4)ccc21,n,n,65,n,92
Oc1cccc(/C=C/c2ccc3cccc(O)c3n2)c1,n,n,57,n,87
